Experimental data from PubChem BioAssay (NCI).
The panel holds about 83,000 compounds, 20% with a hit somewhere; the sample as a whole holds those more often.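 Single-dose data. Exposure time 48 hours. Values below 10 considered active.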 Active and inactive are the calls of the source.

These compounds were tested on SW-620 colon (assay: NCI-60 one-dose screen, 48 h (100 = growth as untreated, 0 = no growth, -100 = all killed)). Conditions: 10 µM unless noted.

Question: Which growth does the source give for `O=S(=O)(c1ccccc1)N1CCCN(c2nc(-c3ccccc3)nc3nc(-c4ccccc4)oc23)CC1` here?
Answer: 109% (inactive)

Question: For `Clc1ccc(-c2cn3ccsc3n2)c(Cl)c1Cl`, which growth is on record?
Answer: 96.8% (inactive)

Question: Which growth does the source give for `O=C(CN1C(=O)/C(=C/c2ccco2)SC1=S)NCCc1c[nH]c2ccc(F)cc12` here?
Answer: 107% (inactive)

Question: How did the growth turn out when `COc1cc(C2C3=C(COC3=O)N(CCO)c3cc4c(cc32)OCCO4)cc(OC)c1OC` (stereo not given) was run?
Answer: 11.9% (inactive)

Question: For `N/C(=N\c1nc2ccccc2s1)NC(=NC1CCCCC1)NC1CCCCC1`, which growth is on record?
Answer: 0.593% (active)

Question: `CC(O)c1ncc(/C=C2\SC(=S)N(Cc3ccccc3)C2=O)s1` (stereo not given) was tested. Which growth did it give?
Answer: 90.3% (inactive)

Question: How did the growth turn out when `COc1ccc2nc3ccccc3c(NCc3ccc(F)cc3)c2c1` was run?
Answer: 14.7% (inactive)

Question: For `COc1cc(-c2cc(-c3ccc(Nc4ncnc5cc(Cl)ccc45)cc3)nc(N3CCN(C)CC3)n2)cc(OC)c1OC`, which growth is on record?
Answer: 72.4% (inactive)

Question: `O=C(Nc1cccnc1Nc1ccc(Cl)cc1)c1cn(Cc2ccc(F)cc2)nn1` was tested. Which growth did it give?
Answer: 114% (inactive)

Question: `N#Cc1c(NC(=O)c2cccs2)[n+]([O-])c2ccc(Cl)cc2[n+]1[O-]` was tested. Which growth did it give?
Answer: 85.3% (inactive)

Question: With `CCOC(=O)/C=C/c1c(C)[nH]c(=O)[nH]c1=O` as the compound, how does the growth read?
Answer: 56.7% (inactive)

Question: How did the growth turn out when `COc1ccc(C2C3=C(COC3=O)N(CCO)c3cc4c(cc32)OCCO4)cc1OC` (stereo not given) was run?
Answer: 13.2% (inactive)

Question: `CN1CCN(c2ccc3c(c2)nc(NNC(=O)c2cnccn2)c2cccn23)CC1` was tested. Which growth did it give?
Answer: 34.1% (inactive)

Question: How did the growth turn out when `C=CCOC(=O)C1=C(C)NC(=O)NC1c1c(Cl)n(C)c2ccccc12` (stereo not given) was run?
Answer: 98.6% (inactive)

Question: For `COc1ccc(Cl)cc1Nc1nc(C(F)(F)F)ccc1C(=O)N/N=C/c1ccccc1Cl`, which growth is on record?
Answer: 7.18% (active)

Question: With `N#Cc1c(-c2ccccc2)nc2c(c(-c3ccccc3)nn2-c2ccccc2)c1-c1ccc(N2CCOCC2)cc1` as the compound, how does the growth read?
Answer: 45.6% (inactive)

Question: How did the growth turn out when `O=C(CCCCCCCCC(=O)N/N=C\c1cc(Cl)ccc1O)N/N=C\c1cc(Cl)ccc1O` was run?
Answer: 46.5% (inactive)

Question: Which growth does the source give for `CC12CCC(/C(=C/NNc3ccc([N+](=O)[O-])cc3[N+](=O)[O-])C1=O)C2(C)C` (stereo not given) here?
Answer: 64.8% (inactive)

Question: Which growth does the source give for `Nc1ccc([N+](=O)[O-])cc1N=C/C=C/c1ccccc1` here?
Answer: 35.3% (inactive)

Question: With `CC1CN=C(c2cccc(-c3ccc(-c4ccccc4)o3)c2)N1` (stereo not given) as the compound, how does the growth read?
Answer: -40.6% (active)

Question: How did the growth turn out when `CCCCc1oc2ccccc2c1C(=O)c1ccc(O)cc1` was run?
Answer: 99.8% (inactive)

Question: Which growth does the source give for `Cc1cc2oc(=O)cc(CP(=O)(O)O)c2cc1O` here?
Answer: 91.3% (inactive)

Question: With `CCOC(=O)C1=C(C)N=C2SC=C(c3ccccc3)N2[C@H]1c1cn[nH]c1-c1ccc(Cl)cc1` as the compound, how does the growth read?
Answer: 37.7% (inactive)

Question: With `CCN1C(=S)N(CC)C2C1NC(=S)N2/N=C/C=C/c1ccccc1OC` (stereo not given) as the compound, how does the growth read?
Answer: 23.8% (inactive)

Question: For `CC(=O)N/C(=C1/OC(C(O)C(O)C(O)CO)CN1C)[P+](c1ccccc1)(c1ccccc1)c1ccccc1` (stereo not given), which growth is on record?
Answer: 104% (inactive)

Question: Which growth does the source give for `CCn1cc(C(=O)N/N=C/c2ccc(Br)cc2)c(=O)c2cc(F)c(N3CCNC(C)C3)c(F)c21` (stereo not given) here?
Answer: -74.1% (active)

Question: With `CCNc1nc(-c2ccc(F)cc2)c(C#N)c(=O)n1C` as the compound, how does the growth read?
Answer: 69.3% (inactive)

Question: How did the growth turn out when `C(/C=C/c1ccccc1)=Nc1ccc(CCc2ccc(N=C/C=C/c3ccccc3)cc2)cc1` was run?
Answer: 51.6% (inactive)

Question: Which growth does the source give for `O=C(N/N=C/c1ccc([N+](=O)[O-])cc1)c1ccc2nc(-c3ccc(Cl)cc3)[nH]c2c1` here?
Answer: 12.7% (inactive)

Question: `Fc1ccc(CNc2c3ccccc3nc3ccccc23)cc1` was tested. Which growth did it give?
Answer: 22.8% (inactive)

Question: For `O=C(CSc1nnc2sc(Nc3cccc(Cl)c3)nn12)c1ccc(F)cc1`, which growth is on record?
Answer: 99% (inactive)

Question: For `Cn1c(=O)c2c(nc(NC3=NS(=O)(=O)c4ccccc43)n2Cc2ccccc2)n(C)c1=O`, which growth is on record?
Answer: 102% (inactive)

Question: Which growth does the source give for `O=c1nc(Nc2nc3ccccc3s2)[nH]c(=O)c2ccccc12` here?
Answer: 101% (inactive)

Question: With `c1ccc2cc(Cn3c[n+](Cc4ccc5ccccc5c4)c4ccccc43)ccc2c1` as the compound, how does the growth read?
Answer: -3% (active)

Question: How did the growth turn out when `Cc1[nH]c(/C=C/C(=O)c2ccc(C(F)(F)F)c(F)c2)c(C)c1C(=O)NCC(C)C` was run?
Answer: 102% (inactive)

Question: Which growth does the source give for `O=C(Nc1cccc(NC(=O)C2CCCCC2)c1)c1ccccn1` here?
Answer: 115% (inactive)

Question: With `CCOC(=O)c1c2c(n3ccccc13)C(=O)c1ncccc1C2=O` as the compound, how does the growth read?
Answer: 21.9% (inactive)

Question: How did the growth turn out when `COc1ccc(C(c2cc(OC)c(OC)c(OC)c2)N2CCN(Cc3ccccc3)CC2)cc1` (stereo not given) was run?
Answer: 43.6% (inactive)

Question: Which growth does the source give for `CN(C)c1ccc(/C=C2/C=C(c3ccccc3)OC2=O)cc1` here?
Answer: 95.2% (inactive)

Question: For `C#CC#CC#CC#CC#CC#CC#CC#CCC1OCC(COC(=O)O[C@@H](C(=O)O[C@H]2C[C@@]3(O)[C@@H](OC(=O)c4ccccc4)[C@@H]4[C@]5(OC(C)=O)CO[C@@H]5C[C@H](O)[C@@]4(C)C(=O)[C@H](OC(C)=O)C(=C2C)C3(C)C)[C@@H](NC(=O)c2ccccc2)c2ccccc2)O1` (stereo not given in full), which growth is on record?
Answer: 24.1% (inactive)

The compounds below were run on MCF7 breast in the same assay as above. Conditions: 10 µM unless noted.

Question: With `O=S(=O)(c1ccccc1)N1CCCN(c2nc(-c3ccccc3)nc3nc(-c4ccccc4)oc23)CC1` as the compound, how does the growth read?
Answer: 90.8% (inactive)

Question: Which growth does the source give for `Clc1ccc(-c2cn3ccsc3n2)c(Cl)c1Cl` here?
Answer: 0.866% (active)

Question: Which growth does the source give for `O=C(CN1C(=O)/C(=C/c2ccco2)SC1=S)NCCc1c[nH]c2ccc(F)cc12` here?
Answer: 97.5% (inactive)

Question: For `COc1cc(C2C3=C(COC3=O)N(CCO)c3cc4c(cc32)OCCO4)cc(OC)c1OC` (stereo not given), which growth is on record?
Answer: 11.2% (inactive)

Question: How did the growth turn out when `N/C(=N\c1nc2ccccc2s1)NC(=NC1CCCCC1)NC1CCCCC1` was run?
Answer: -42.4% (active)

Question: `CC(O)c1ncc(/C=C2\SC(=S)N(Cc3ccccc3)C2=O)s1` (stereo not given) was tested. Which growth did it give?
Answer: 80.3% (inactive)

Question: With `COc1ccc2nc3ccccc3c(NCc3ccc(F)cc3)c2c1` as the compound, how does the growth read?
Answer: -27.7% (active)

Question: For `COc1cc(-c2cc(-c3ccc(Nc4ncnc5cc(Cl)ccc45)cc3)nc(N3CCN(C)CC3)n2)cc(OC)c1OC`, which growth is on record?
Answer: 53.8% (inactive)

Question: For `O=C(Nc1cccnc1Nc1ccc(Cl)cc1)c1cn(Cc2ccc(F)cc2)nn1`, which growth is on record?
Answer: 92.8% (inactive)

Question: For `N#Cc1c(NC(=O)c2cccs2)[n+]([O-])c2ccc(Cl)cc2[n+]1[O-]`, which growth is on record?
Answer: 101% (inactive)

Question: Which growth does the source give for `CCOC(=O)/C=C/c1c(C)[nH]c(=O)[nH]c1=O` here?
Answer: 69.6% (inactive)

Question: With `COc1ccc(C2C3=C(COC3=O)N(CCO)c3cc4c(cc32)OCCO4)cc1OC` (stereo not given) as the compound, how does the growth read?
Answer: 15.9% (inactive)

Question: `CN1CCN(c2ccc3c(c2)nc(NNC(=O)c2cnccn2)c2cccn23)CC1` was tested. Which growth did it give?
Answer: 13.8% (inactive)

Question: For `C=CCOC(=O)C1=C(C)NC(=O)NC1c1c(Cl)n(C)c2ccccc12` (stereo not given), which growth is on record?
Answer: 94.8% (inactive)

Question: `COc1ccc(Cl)cc1Nc1nc(C(F)(F)F)ccc1C(=O)N/N=C/c1ccccc1Cl` was tested. Which growth did it give?
Answer: -8.68% (active)

Question: For `N#Cc1c(-c2ccccc2)nc2c(c(-c3ccccc3)nn2-c2ccccc2)c1-c1ccc(N2CCOCC2)cc1`, which growth is on record?
Answer: 57.6% (inactive)

Question: Which growth does the source give for `O=C(CCCCCCCCC(=O)N/N=C\c1cc(Cl)ccc1O)N/N=C\c1cc(Cl)ccc1O` here?
Answer: 20% (inactive)

Question: With `CC12CCC(/C(=C/NNc3ccc([N+](=O)[O-])cc3[N+](=O)[O-])C1=O)C2(C)C` (stereo not given) as the compound, how does the growth read?
Answer: 50.6% (inactive)

Question: `Nc1ccc([N+](=O)[O-])cc1N=C/C=C/c1ccccc1` was tested. Which growth did it give?
Answer: 51.5% (inactive)

Question: `CC1CN=C(c2cccc(-c3ccc(-c4ccccc4)o3)c2)N1` (stereo not given) was tested. Which growth did it give?
Answer: -57.2% (active)

Question: Which growth does the source give for `CCCCc1oc2ccccc2c1C(=O)c1ccc(O)cc1` here?
Answer: 104% (inactive)

Question: For `Cc1cc2oc(=O)cc(CP(=O)(O)O)c2cc1O`, which growth is on record?
Answer: 88.9% (inactive)

Question: `CCOC(=O)C1=C(C)N=C2SC=C(c3ccccc3)N2[C@H]1c1cn[nH]c1-c1ccc(Cl)cc1` was tested. Which growth did it give?
Answer: 21.7% (inactive)

Question: With `CCN1C(=S)N(CC)C2C1NC(=S)N2/N=C/C=C/c1ccccc1OC` (stereo not given) as the compound, how does the growth read?
Answer: 17.9% (inactive)

Question: Which growth does the source give for `CC(=O)N/C(=C1/OC(C(O)C(O)C(O)CO)CN1C)[P+](c1ccccc1)(c1ccccc1)c1ccccc1` (stereo not given) here?
Answer: 92.8% (inactive)

Question: `CCn1cc(C(=O)N/N=C/c2ccc(Br)cc2)c(=O)c2cc(F)c(N3CCNC(C)C3)c(F)c21` (stereo not given) was tested. Which growth did it give?
Answer: -77.3% (active)

Question: `CCNc1nc(-c2ccc(F)cc2)c(C#N)c(=O)n1C` was tested. Which growth did it give?
Answer: 63.4% (inactive)

Question: How did the growth turn out when `C(/C=C/c1ccccc1)=Nc1ccc(CCc2ccc(N=C/C=C/c3ccccc3)cc2)cc1` was run?
Answer: 69.2% (inactive)

Question: `O=C(N/N=C/c1ccc([N+](=O)[O-])cc1)c1ccc2nc(-c3ccc(Cl)cc3)[nH]c2c1` was tested. Which growth did it give?
Answer: 0.723% (active)

Question: `Fc1ccc(CNc2c3ccccc3nc3ccccc23)cc1` was tested. Which growth did it give?
Answer: 7.09% (active)

Question: Which growth does the source give for `O=C(CSc1nnc2sc(Nc3cccc(Cl)c3)nn12)c1ccc(F)cc1` here?
Answer: 90.4% (inactive)

Question: With `Cn1c(=O)c2c(nc(NC3=NS(=O)(=O)c4ccccc43)n2Cc2ccccc2)n(C)c1=O` as the compound, how does the growth read?
Answer: 88.7% (inactive)

Question: How did the growth turn out when `O=c1nc(Nc2nc3ccccc3s2)[nH]c(=O)c2ccccc12` was run?
Answer: 92.2% (inactive)

Question: With `c1ccc2cc(Cn3c[n+](Cc4ccc5ccccc5c4)c4ccccc43)ccc2c1` as the compound, how does the growth read?
Answer: -30.2% (active)

Question: `Cc1[nH]c(/C=C/C(=O)c2ccc(C(F)(F)F)c(F)c2)c(C)c1C(=O)NCC(C)C` was tested. Which growth did it give?
Answer: 86% (inactive)

Question: For `O=C(Nc1cccc(NC(=O)C2CCCCC2)c1)c1ccccn1`, which growth is on record?
Answer: 86.4% (inactive)

Question: Which growth does the source give for `CCOC(=O)c1c2c(n3ccccc13)C(=O)c1ncccc1C2=O` here?
Answer: 5.14% (active)

Question: Which growth does the source give for `COc1ccc(C(c2cc(OC)c(OC)c(OC)c2)N2CCN(Cc3ccccc3)CC2)cc1` (stereo not given) here?
Answer: 47.7% (inactive)

Question: With `CN(C)c1ccc(/C=C2/C=C(c3ccccc3)OC2=O)cc1` as the compound, how does the growth read?
Answer: 56.6% (inactive)

Question: How did the growth turn out when `C#CC#CC#CC#CC#CC#CC#CC#CCC1OCC(COC(=O)O[C@@H](C(=O)O[C@H]2C[C@@]3(O)[C@@H](OC(=O)c4ccccc4)[C@@H]4[C@]5(OC(C)=O)CO[C@@H]5C[C@H](O)[C@@]4(C)C(=O)[C@H](OC(C)=O)C(=C2C)C3(C)C)[C@@H](NC(=O)c2ccccc2)c2ccccc2)O1` (stereo not given in full) was run?
Answer: 16.1% (inactive)
